According to PubChem BioAssay (NCI):
The panel holds about 83,000 compounds, 20% with a hit somewhere; the sample as a whole holds those more often.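 Growth was measured after 48 h exposure to one concentration of compound in 96-well plates. Values under 10 count as active.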 Unmarked numbers belong to inactive results. Calls of active or inactive are those of the source.

What was measured:
Assay in all cases: NCI-60 one-dose screen, 48 h (100 = growth as untreated, 0 = no growth, -100 = all killed)
Settings in all cases: 10 µM unless noted
[1] = system: T-47D breast
[2] = system: BT-549 breast
[3] = system: MDA-MB-435 melanoma
[4] = system: SW-620 colon
[5] = system: MCF7 breast
[6] = system: HCT-116 colon
[7] = system: HCC-2998 colon
[8] = system: KM12 colon

SMILES | growth [1] | growth [2] | growth [3] | growth [4] | growth [5] | growth [6] | growth [7] | growth [8]
O=P(O)(O)C(O)(Cc1cccnc1)P(=O)(O)O | 76.6% | 86.3% | 97.6% | 98.7% | 91.2% | 106% | 119% | 100%
O=C(/C=C/c1ccccc1Br)c1cccc(OCCCCOc2cccc(C(=O)/C=C/c3ccccc3Br)c2)c1 | 75.4% | 104% | 97% | 99% | 28.1% | 16.4% | 109% | 101%
N=C(N)c1ccc(NCCNc2ccc(C(=N)N)cc2)cc1 | 137% | 133% | 105% | 106% | 101% | 114% | 119% | 105%
C=C(c1ccc(C(=O)NCCCn2ccnc2)cc1)c1cc2c(cc1C)C(C)(C)CCC2(C)C | -16.9% (active) | 39.7% | -27% (active) | 16.5% | 35.5% | -59% (active) | 26.8% | 24.5%
CCOC(=O)C1=C(C(=O)OCC)N(c2cc(OC)c(OC)c(OC)c2)C(N)=C(C#N)C1c1cc(=O)[nH]c2ccccc12 (centres undefined) | 95.4% | 96.5% | 96.6% | 99.2% | 96% | 100% | 108% | 102%
Clc1ccc(Cl)c(N=Cc2ccc3c(c2)OCO3)c1 | 101% | 96.2% | 106% | 107% | 108% | 104% | 98.5% | 106%
C=CCN1C(=O)/C(=c2\sc3n(c2=O)C2C(NN=3)N(CC)C(=O)N2CC)c2ccccc21 (centres undefined) | 57.6% | 25% | -30.2% (active) | 30.9% | 16.6% | 10.7% | 4.46% (active) | 20.1%
CCCCCCCOc1cccc(/C=C2\N=C3SCCCN3C2=O)c1 | -15.5% (active) | 100% | 100% | 99.3% | 92.1% | 88.6% | 110% | 85.8%
COc1ccc(/C(C)=N/NC(=O)c2ccc(S(C)(=O)=O)cc2)cc1OC | 82.6% | 96% | 112% | 103% | 92.9% | 84.7% | 104% | 103%
N/C(=C\C(=O)n1nc(-c2ccccc2)cc1N)c1ccccc1 | 47% | 30.1% | -0.658% (active) | 36.1% | 35% | 27.4% | 43.9% | 30%
COc1ccc(-c2cc(C(=O)Nc3ccc(C)cc3)nc3[nH]c(=O)sc23)cc1 | 58.7% | 75.9% | 65.5% | 77.2% | 71.6% | 66.2% | 76.7% | 67.4%
CCCCCCCC/C=C\CCCCCCCC(=O)OCCCCCC | 102% | 114% | 101% | 106% | 105% | 100% | 107% | 102%
O=c1c2cc(Br)cc(Br)c2nc(-c2ccc(Cl)cc2)n1/N=C/c1cccc(F)c1 | 48.8% | 74.4% | 78.8% | 74.7% | 52.5% | 18.5% | 84% | 70.2%
O=C(CSc1nc2c(n1Nc1ccccc1)-c1ccccc1SC2)Nc1nccs1 | 97.6% | 127% | 103% | 97.5% | 96.3% | 88.3% | 99.7% | 102%
O=C(c1ccccc1)c1cccc(C(Br)Br)c1 | 88.4% | 99.4% | 30.9% | 66.3% | 65.6% | 65.9% | 94% | 75.2%
COc1ccccc1/C=C/C(=O)CCC(=O)O | 93.1% | 113% | 108% | 107% | 102% | 101% | 114% | 114%
COc1ccc(/C=C(\C#N)c2cc(OC)c(OC)c(OC)c2)cc1 | 55.7% | 27.3% | 0.449% (active) | 29.7% | 3.63% (active) | 1.54% (active) | 21.7% | 6.76% (active)
COc1ccc(Oc2nc(Nc3ccc(N4CCOCC4)cc3)ncc2NC(=O)Nc2cccc(OC)c2)cc1 | 75.2% | 34.3% | 60.2% | 67.5% | 88.6% | 19% | 40.3% | 59.2%
CCCCSc1ncnc2c1ncn2C1CCCCO1 (centres undefined) | 104% | 107% | 115% | 107% | 91.5% | 100% | 111% | 108%
COc1ccc(-c2nn(C(=O)NCCN(C)C)cc2-c2ccncc2)cc1Cl | 37.1% | 58.6% | -25.3% (active) | 30.5% | 19.3% | 23.1% | 76.4% | 43.3%
COc1cccc(N2CCN(c3ncnc4cc[nH]c34)CC2)c1 | 20.4% | 42.9% | 42.6% | 90.6% | 46.7% | 35.8% | 62.7% | 71.8%
CSc1nc(N)c2[nH]c(-c3cc4ccccc4[nH]c3=O)nc2n1 | 72.9% | 47.9% | 102% | 90.1% | 65.7% | 53.9% | 95% | 96.9%
CC[C@]1(O)C[C@H]2CN(CCc3c([nH]c4ccccc34)C(C(=O)OC)(c3cc4c(cc3OC)N(C)[C@H]3[C@@](O)(C(=O)OC)[C@H](OC(C)=O)[C@]5(CC)[C@@H]6C[C@@H]6CN6CC[C@]43[C@@H]65)C2)C1 (some centres undefined) | 65.6% | -47.2% (active) | -12.8% (active) | 31.6% | 4.81% (active) | -22.4% (active) | 2.47% (active) | 12%
CC(C)(C)c1ccc(OC(=O)Nc2ccccc2)cc1 | 99.7% | 87.5% | 107% | 106% | 110% | 97.4% | 107% | 104%
CSc1ccc(/C=C2\C=C(CC(=O)NCc3ccc(C(=O)c4ccccc4)cc3)c3cc(F)ccc32)cc1 | 31.6% | 25.7% | -47.8% (active) | 9.98% (active) | -2.9% (active) | -28% (active) | -0.5% (active) | -61.4% (active)
CCCCCc1c(C)[nH]c(/C=C2\N=C(c3ccc[nH]3)C=C2Oc2ccc(OC)cc2)c1C | -48.5% [100 µM] (active) | -91.5% [100 µM] (active) | -82.2% [100 µM] (active) | -56.5% [100 µM] (active) | -100% [100 µM] (active) | -99.4% [100 µM] (active) | -58.2% [100 µM] (active) | -90.9% [100 µM] (active)
CCCC(CCC)(C(N)=O)C(=O)O | 111% | 98.7% | 102% | 103% | 109% | 102% | 100% | 106%
COc1ccc([C@H]2c3[nH]c4ccccc4c3C[C@H]3C(=O)N(CCCCCCC(=O)NO)CC(=O)N23)cc1 | 7.57% (active) | 62.4% | 24.6% | 4% (active) | 29.9% | 10.4% | 6.81% (active) | 49.8%
